Screens: PubChem, National Center for Advancing Translational Sciences (NCATS)
TGFb inhibitor: inhibitors of TGF-b signaling. HepG2 CAGA-GFP TGF-b/SMAD3 reporter, GFP fluorescence, 18 h; TGF-beta stimulated, 500 pg/mL final. Potency, µM (doses to about 46.1 µM), for inactives: at the top dose activity, negative = inhibition, actives largely listed as inhibitors. actives 1.2% (n = 410,000). AID 588855; further: on the % scale 0 is the no-effect control and ±100 the full control effect; nearly all actives have a fitted effect of over 65% in size
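HEPG2 CAGA-GFP, 1000 cells/well; 2 h settle, 37 C; cpd via pin tool; TGF-b 500 pg/mL final; 18 h, 37 C; GFP imaging ex488/em500-530; %Activity normalised to -TGF-b and +DMSO controls; CRC fit, curve class.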
DT40 TDP1 no CPT: qHTS for Inhibitors of human tyrosyl-DNA phosphodiesterase 1 (TDP1): qHTS in cells in absence of CPT | DT40 Tdp1-/- hTDP1 cells, no CPT, ATP luminescence, 48 h | Potency, µM (series often up to 46.2 µM), inactives show top-dose activity change, negative = growth inhibition, actives largely listed as inhibitors | actives 15% (n = 420,000) | AID 686978, 2013; further: on the % scale 0 is the no-effect control and ±100 the full control effect; nearly all actives have a fitted effect of over 55% in size
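No-CPT arm: Tdp1-/-;hTDP1 DT40 cells (400/well) plus compounds, incubated ≥48 hr at 37 °C. Readout CellTiter-Glo luminescence.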
HepG2 tox-1: kills HepG2 cells in TGF-b inhibitor counter-screen | HepG2 CAGA-GFP viability, ATP luminescence, 18 h | actives 0.76% (n = 410,000) | Potency, µM (doses to about 46.1 µM), for the others: at the highest dose activity change, negative = cytotoxicity, hits mostly cytotoxic
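CellTiter-Glo luminescence gave cytotoxicity after 18 hours at 37 degrees C. The cells were HepG2 CAGA-GFP in 1% FBS DMEM, stimulated with 500 pg/mL TGF-beta after compound addition. %Activity was normalised to no-cell wells (complete cell-killing) and DMSO (no toxicity), and curves were fitted and classified.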
TDP1 cell CPT: growth inhibition of DT40 Tdp1-/-;hTDP1 cells with camptothecin (screen for TDP1 inhibitors). Potency, µM (highest dose often 46.2 µM), without a hit: at the top dose activity change, negative = growth inhibition, usual class: inhibitors. actives 12% (n = 420,000). AID 686979. chicken DT40 Tdp1-/-;hTDP1 cells + 20 nM CPT, ATP luminescence, 48 h; further: on the % scale 0 is the no-effect control and ±100 the full control effect; nearly all actives have a fitted effect of over 55% in size
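Cell growth measured by CellTiter-Glo luminescence after a minimum 48 h, 37 C compound exposure with 20 nM CPT in Tdp1-knockout DT40 cells stably expressing hTDP1, seeded 400/well; qHTS titration format.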
HT1080 IDH1KD tx: HT-1080 IDH1 knockdown cell toxicity (counter line); HT-1080 IDH1 knockdown viability, ATP luminescence, 48 h; Potency, µM (doses to about 46.1 µM), for the others: at the highest dose activity, negative = toxicity, most hits filed as cytotoxic; actives 2% (n = 360,000);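 further: 0% = DMSO wells and -100% = cell-free medium wells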
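Using the IDH1-knockdown HT-1080 line run in the same batch and compound series as the NT line, viability after 48 h at 37 °C was determined by CellTiter-Glo luminescence and expressed as % activity.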
HT1080NT lethal: kills 2HG-producing HT-1080-NT fibrosarcoma cells; Potency, µM (titrated, usually from 46.1 µM), inactives show at the top dose activity, negative = less viability, most hits filed as cytotoxic; actives 1.6% (n = 360,000); HT-1080-NT fibrosarcoma viability, CellTiter-Glo ATP luminescence, 48 h;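 further: NT is the 2HG producing partner of a matched IDH1 knockdown line; 0% = DMSO-treated cells and -100% = media-only wells without cells; nearly all actives have a fitted effect of over 55% in size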
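Viability by CellTiter-Glo luminescence after 48 h compound exposure at 37C of HT-1080-NT cells (750/well, RPMI, 5% FBS). % activity scaled between DMSO wells and medium-only wells, then curve-fitted and categorized by curve class.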
TGFb confirm: TGF-b pathway inhibition, cherry-pick retest | shares compounds with TGFb inhibitor | HepG2 CAGA-GFP TGF-b reporter, GFP fluorescence, 18 h; cells stimulated with TGF-beta, 500 pg/mL | Potency, µM (series often up to 46.1 µM), inactives show at the top dose activity, negative = inhibition, most hits filed as inhibitors | actives 63% (n = 1,600) | AID 720534; further: on the % scale 0 is the no-effect control and ±100 the full control effect; nearly all actives have a fitted effect of over 65% in size
HepG2 tox-2: toxic to HepG2 cells in TGF-b counterscreen | shares compounds with TGFb inhibitor | HepG2 CAGA-GFP viability, ATP luminescence, 18 h; cells stimulated with TGF-beta, 500 pg/mL | Potency, µM (highest dose often 46.1 µM), inactives show top-dose activity, negative = cytotoxicity, most hits filed as inhibitors | actives 27% (n = 1,600) | AID 720535; further: on the % scale 0 is the no-effect control and ±100 the full control effect; nearly all actives have a fitted effect of over 70% in size
CCL64 TGFb inh: blocks TGF-b signaling in CCL64 reporter cells; Potency, µM (top dose mostly 46.1 µM), without a hit: top-dose activity, negative = inhibition, actives largely listed as inhibitors; AID 720536; CCL64 CAGA-GFP reporter, TGF-b stimulated, GFP fluorescence, 18 h; shares compounds with TGFb inhibitor; actives 41% (n = 1,600); further: nearly all actives have a fitted effect of over 65% in size
TGFb COP inh: validation of TGF-b inhibitors in HepG2 COP promoter reporter | HepG2 COP-GFP TGF-b reporter, GFP fluorescence, 18 h; cells stimulated by added recombinant TGF-beta | Potency, µM (series often up to 46.1 µM), for inactives: at the highest dose activity, negative = inhibition, usual class: inhibitors | actives 3% (n = 1,600) | shares compounds with TGFb inhibitor; further: nearly all actives have a fitted effect of over 70% in size
* hit, by the source's call; [ ] = another dose, or the depositor's remark. This is a sample that favours compounds with a hit; in the whole collection about 17% have one here. The call rests on the fitted dose curve; in most records, active means well fitted curve in the direction sought with a large enough effect; inconclusive means small, poorly fitted or top-dose-only effect, or another doubt; inactive means no such curve, though single readings can be large; an effect the other way counts as inactive or inconclusive. Potency means the concentration at half of the fitted maximal effect.

`CCN(CC)c1ccc(Nc2nc(N3CCOCC3)c3ccccc3n2)cc1` gave TGFb inhibitor 10µM*, DT40 TDP1 no CPT 3.26µM*, HepG2 tox-1 -94.1%, TDP1 cell CPT 4.61µM*, HT1080 IDH1KD tx inconclusive, HT1080NT lethal 11.2µM*, TGFb confirm inconclusive, HepG2 tox-2 20.6µM*, CCL64 TGFb inh inconclusive and TGFb COP inh 30.0%.
CCC(=O)N1CCc2cc(OC)c(OC)cc2C1COc1ccc(C(=O)OC)cc1 (stereo unspecified) was read as TGFb inhibitor -0.5%, DT40 TDP1 no CPT inconclusive, HepG2 tox-1 -26.3%, TDP1 cell CPT inconclusive, HT1080 IDH1KD tx inconclusive and HT1080NT lethal -6.9%[9.24 µM].
`COc1ccc(-c2[nH]ncc2CN2CCC(O)(c3ccc(Cl)cc3)CC2)cc1` gave TGFb inhibitor 6.31µM*, DT40 TDP1 no CPT 10.3µM*, HepG2 tox-1 -29.5%, TDP1 cell CPT inconclusive, HT1080 IDH1KD tx inconclusive, HT1080NT lethal inconclusive, TGFb confirm inconclusive, HepG2 tox-2 inconclusive, CCL64 TGFb inh 9.2µM* and TGFb COP inh 87.3%.
COc1cccc(C(c2nnnn2C2CCCC2)N2CCN(C/C=C/c3ccccc3)CC2)c1OC (stereo unspecified) was read as TGFb inhibitor inconclusive, DT40 TDP1 no CPT inconclusive, HepG2 tox-1 -18.6%, TDP1 cell CPT inconclusive, HT1080 IDH1KD tx inconclusive and HT1080NT lethal inconclusive.
For Cc1ccc[n+](CC(=O)Nc2ccc(C)c(C)c2)c1 the results were TGFb inhibitor 0.9%, DT40 TDP1 no CPT -22.3%, HepG2 tox-1 0.6%, TDP1 cell CPT inconclusive, HT1080 IDH1KD tx -3.0% and HT1080NT lethal -7.6%.
Screening CC(C)OCCCNC(=O)CN1C(=O)COc2ccc(S(=O)(=O)N3CCOCC3)cc21 returned TGFb inhibitor 0.1%, DT40 TDP1 no CPT -12.6%, HepG2 tox-1 0.4% and TDP1 cell CPT 8.0%.
`C/C(=C\c1ccco1)CN1CCOc2ccc(CN3CCC(Oc4cccnc4)CC3)cc2C1` gave DT40 TDP1 no CPT -33.2% and TDP1 cell CPT 2.0%[9.04 µM].
O=[N+]([O-])c1cc2c(c3cccnc13)COCO2 was read as TGFb inhibitor inconclusive, DT40 TDP1 no CPT inconclusive, HepG2 tox-1 -4.8%, TDP1 cell CPT inconclusive, HT1080 IDH1KD tx -19.4%, HT1080NT lethal 0.2%, TGFb confirm 18.4µM*, HepG2 tox-2 -25.1%, CCL64 TGFb inh 6.6% and TGFb COP inh 2.0%.
`COc1ccccc1N1CCN(Cc2cc(Br)c(O)c3ncccc23)CC1` gave TGFb inhibitor inconclusive, DT40 TDP1 no CPT 9.2µM*, HepG2 tox-1 -37.4%, TDP1 cell CPT 6.51µM*, HT1080 IDH1KD tx inconclusive, HT1080NT lethal inconclusive, TGFb confirm inconclusive, HepG2 tox-2 -28.0%, CCL64 TGFb inh 4.11µM* and TGFb COP inh 10.8%.
`O=C(CN(c1cccc([N+](=O)[O-])c1)S(=O)(=O)c1ccccc1)NCc1cccnc1` gave TGFb inhibitor 25.4%, DT40 TDP1 no CPT -15.5%, HepG2 tox-1 1.1%, TDP1 cell CPT 8.3%, HT1080 IDH1KD tx 6.3% and HT1080NT lethal 14.3%.
For COc1ccccc1Cc1c(-c2ccc(F)cc2)nc2ccc(Br)cn12 the results were TGFb inhibitor 10µM*, DT40 TDP1 no CPT inconclusive, HepG2 tox-1 -32.2%, TDP1 cell CPT inconclusive, HT1080 IDH1KD tx inconclusive, HT1080NT lethal inconclusive, TGFb confirm inconclusive, HepG2 tox-2 inconclusive, CCL64 TGFb inh inconclusive and TGFb COP inh 43.3%.
For CCCCN(CC)CCNC(=O)C1CCCN(c2ncnc3onc(C)c23)C1 (stereo unspecified) the results were TGFb inhibitor -10.1%, DT40 TDP1 no CPT -15.6%, HepG2 tox-1 0.4% and TDP1 cell CPT -26.2%.
Screening CCc1ccc(CN(C)C(=O)c2cc(COc3cccc4cnccc34)on2)cc1 returned TGFb inhibitor 10µM*, DT40 TDP1 no CPT 6.51µM*, HepG2 tox-1 -37.6%, TDP1 cell CPT 9.2µM*, HT1080 IDH1KD tx 14.6µM*, HT1080NT lethal inconclusive, TGFb confirm inconclusive, HepG2 tox-2 inconclusive, CCL64 TGFb inh inconclusive and TGFb COP inh 29.0%.
`Cc1ccc(Cl)cc1Nc1nn2c(=O)c3ccc(C(=O)N4CCCC(C)C4)cc3nc2s1` (stereo unspecified) gave TGFb inhibitor -25.2%, DT40 TDP1 no CPT inconclusive, HepG2 tox-1 -19.1% and TDP1 cell CPT inconclusive.
For COc1cccc(Cl)c1NC(=O)N1CCN(c2cc(C)nc3ccccc23)CC1 the results were TGFb inhibitor 12.6µM*, DT40 TDP1 no CPT inconclusive, HepG2 tox-1 -13.5%, TDP1 cell CPT 16.4µM*, HT1080 IDH1KD tx inconclusive, HT1080NT lethal -27.4%, TGFb confirm -68.5%, HepG2 tox-2 inconclusive, CCL64 TGFb inh inconclusive and TGFb COP inh 24.6%.
